Screening results as filed in PubChem BioAssay.
Only some compounds are listed: those with a hit (about 17% of all), similar ones and a draw of the others.
HepG2 tox: qHTS for Inhibitors of TGF-b: Cytotox Counterscreen; 410,000 compounds, 0.76% hits; Potency, µM (series often up to 46.1 µM), usual class: cytotoxic; HepG2 CAGA-GFP viability, ATP luminescence, 18 h
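CellTiter-Glo luminescence gave cytotoxicity after 18 hours at 37 degrees C. The cells were HepG2 CAGA-GFP in 1% FBS DMEM, stimulated with 500 pg/mL TGF-beta after compound addition. %Activity was normalised to no-cell wells (complete cell-killing) and DMSO (no toxicity), and curves were fitted and classified.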
HT1080-NT tox: qHTS for induction of synthetic lethality in tumor cells producing 2HG: qHTS for the HT-1080-NT fibrosarcoma cell line; HT-1080-NT fibrosarcoma viability, CellTiter-Glo ATP luminescence, 48 h; Potency, µM (doses to about 46.1 µM), most hits filed as cytotoxic; 360,000 compounds, 1.6% hits;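 note: NT is the 2HG producing partner of a matched IDH1 knockdown line; nearly all actives have a fitted effect of over 55% in size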
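HT-1080-NT fibrosarcoma cells (2HG-overproducing), 750 cells/well in RPMI with 5% FBS, dosed after 2 h and incubated 48 h at 37C. CellTiter-Glo luminescence normalized to DMSO and no-cell wells; concentration-response curves fitted and classed.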
TGFb SMAD3 inh: qHTS for Inhibitors of TGF-b | Potency, µM (series often up to 46.1 µM), actives largely listed as inhibitors | 410,000 compounds, 1.2% hits | AID 588855, 2011 | HepG2 CAGA-GFP TGF-b/SMAD3 reporter, GFP fluorescence, 18 h; TGF-beta stimulated, 500 pg/mL final; note: nearly all actives have a fitted effect of over 65% in size
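Per well, imaged GFP fluorescence of HEPG2 CAGA-GFP cells gives the signal; cells get compound, then TGF-beta (500 pg/mL final), 18 h at 37 degrees C; %Activity versus -TGF-beta and +DMSO controls.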
DT40 TDP1 no CPT: qHTS for Inhibitors of human tyrosyl-DNA phosphodiesterase 1 (TDP1): qHTS in cells in absence of CPT; DT40 Tdp1-/- hTDP1 cells, no CPT, ATP luminescence, 48 h; Potency, µM (highest dose often 46.2 µM), actives largely listed as inhibitors; 420,000 compounds, 15% hits; AID 686978, 2013; note: nearly all actives have a fitted effect of over 55% in size
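Seeded 400 DT40-hTDP1 cells/well (vehicle DMSO, no 20 nM CPT); pinned compounds; ≥48 hr at 37 °C; CellTiter-Glo luminescence as viability measure.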
HT1080 IDH1KD tx: qHTS for induction of synthetic lethality in tumor cells producing 2HG: qHTS for the HT-1080-IDH1KD cell line; Potency, µM (highest dose often 46.1 µM), most hits filed as cytotoxic; HT-1080 IDH1 knockdown viability, ATP luminescence, 48 h; 360,000 compounds, 2% hits; AID 686971, 2013
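% activity derives from luminescence (CellTiter-Glo), normalised to DMSO and no-cell wells. HT-1080-IDH1KD cells, 750/well, had 48 h compound exposure at 37 °C.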
TDP1 cell CPT: qHTS for Inhibitors of human tyrosyl-DNA phosphodiesterase 1 (TDP1): qHTS in cells in presence of CPT | chicken DT40 Tdp1-/-;hTDP1 cells + 20 nM CPT, ATP luminescence, 48 h | Potency, µM (titrated, usually from 46.2 µM), usual class: inhibitors | 420,000 compounds, 12% hits | AID 686979, 2013; note: nearly all actives have a fitted effect of over 55% in size
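Chicken DT40 Tdp1-/- cells complemented with human TDP1, 400 cells/well, exposed to compounds plus 20 nM camptothecin for at least 48 h at 37 C; viability read as ATP content by CellTiter-Glo luminescence.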
Hits are given with their value; 0 = inactive; ? = inconclusive; - = no result shown; ! = not active in a repeat; [ ] = dose if it differs, or a comment. Calls come from the whole dose curve; as a rule, active = well fitted curve in the direction sought with a large enough effect; inconclusive = small, poorly fitted or top-dose-only effect, or another doubt; inactive = no such curve, though single readings can be large; an effect the other way counts as inactive or inconclusive.

SMILES | HepG2 tox | HT1080-NT tox | TGFb SMAD3 inh | DT40 TDP1 no CPT | HT1080 IDH1KD tx | TDP1 cell CPT
Cc1ccccc1C(=O)N[C@H](C(=O)Nc1ccc(Cl)c(Cl)c1)C(C)C | 0 | 0 | 0 | 0 | 0 | 0
CC(C)NC(=O)C1(C)CN(S(C)(=O)=O)CC(=O)N1CCc1ccccc1F (configuration not stated) | - | 0 | - | 0 | 0 | 0
CCOc1ccc(CN2CCNC(=O)C2CC(=O)NC2CCOCC2)cc1 (configuration not stated) | 0 | 0 | 0 | 0 | 0 | 0
O=C(Nc1ccc(O)c2c(=O)cc(-c3cccc(Cl)c3)oc12)c1cccc(Cl)c1 | 0 | 0 | ? | 8.2µM | 0 | 7.3µM
Cc1oc(-c2cccc(Cl)c2)nc1CSCC(=O)O | 0 | 0 | 0 | 29µM! | 0 | 16µM!
CN(c1cccc(NC(=O)c2ccc(N(C)S(=O)(=O)c3ccccc3)cc2)c1)S(C)(=O)=O | 0 | 0 | 0 | ? | ? | 21µM
Cc1ccc(-c2nnc(-c3ccc4ccccc4c3)o2)cc1 | 0 | ? | 0 | ? | 9.2µM | ?
CCCCN1C2CCCC1CC(NC(=O)c1cccc(OC)c1)C2 (configuration not stated) | 0 | 0 | 0 | 0 | 0 | 0
CCCCNc1ccc(C(F)(F)F)cc1S(=O)(=O)NCCc1ccc(F)cc1 | 5µM | ? | ? | 6.5µM | ? | 18µM
Cc1ccc(NC(=O)c2ccc(C)c(S(=O)(=O)N3CCCCCC3)c2)cc1 | 0 | - | 0 | - | - | -
COc1ccc(S(=O)(=O)N(CC(=O)NCc2ccncc2)c2ccc(C)cc2)cc1OC | 0 | 0 | 0 | 0 | 0 | 0
COc1ccc(NC(=O)CSc2nc3c(oc4ccccc43)c(=O)n2Cc2ccco2)cc1Cl | 0 | - | 0 | 20.6µM | - | ?
O=C(c1ccc(Cl)c(S(=O)(=O)N2CCCCC2)c1)N1CCN(c2ccccc2)CC1 | 0 | 0 | ? | ? | ? | 23µM
C[C@@H]1CN([C@H](C)CO)C(=O)c2cc(Br)cnc2O[C@@H]1CN(C)C(=O)Nc1ccccc1 | 0 | 0 | 0 | 0 | 0 | 0
Cc1cccc(NC(=O)Cn2cnc(S(=O)(=O)N3CCCC3)c2)c1C | 0 | 0 | 0 | 0 | 0 | 0
Cc1cc(=O)[nH]c2ccccc12 | 0 | 0 | 0 | 0 | 0 | ?
Fc1ccccc1COc1ccc(Br)cc1CNCC1CCCO1 (configuration not stated) | 0 | 0 | 0 | 15µM | 0 | ?
Cc1cccnc1C(NC(=O)C1CCN(CCCc2ccccc2)CC1)c1ccc(F)cc1 (configuration not stated) | 0 | 0 | 0 | 23µM | 0 | ?
Cc1cc(=O)oc2c(C(=O)/C=C/c3ccccc3)c(O)ccc12 | 0 | 0 | 0 | ? | 0 | 0
CC(=O)c1c(C(C)=O)c(C)n(NC(=O)c2ccncc2)c1C | 0 | 0 | ? | 0 | 0 | 0
COc1ccccc1CNC(=O)C1CCN(c2ncnc3c2nc2n3CCCCC2)CC1 | 0 | 0 | 0 | 23.1µM! | 0 | ?
CCn1cnc2cc(NS(=O)(=O)c3ccc(OC)c(OC)c3)ccc21 | 0 | 0 | 0 | 0 | 0 | ?
Clc1ccc(OCc2nn3c(C4CCCCC4)nnc3s2)cc1 | 0 | ? | 0 | 21µM | ? | 21µM
Cc1cc(N2CCN(C)CC2)nc2ccc(NC(=S)NCCC(C)C)cc12 | 0 | ? | 0 | 15µM | 0 | 23µM
COc1cc(/C=N/N2CCN(C3c4ccccc4-c4ccccc43)CC2)cc(OC)c1OC | 0 | 0 | 0 | 14.6µM | 0 | 16.4µM
SMILES | HepG2 tox | HT1080-NT tox | TGFb SMAD3 inh | DT40 TDP1 no CPT | HT1080 IDH1KD tx | TDP1 cell CPT
CC1CCN(c2ccc3c(c2)S(=O)(=O)c2cccc(C(=O)NC4CCCCC4)c2C3=O)CC1 | 0 | 0 | 0 | 16.4µM | 0 | 16.4µM
COc1cccc(C(=O)N(Cc2nc(-c3ccc(Cl)cc3)no2)C(C)C)c1OC | 0 | - | ? | 21µM | - | 18µM
CCOc1ccc(CC(=O)NC2CC(=O)N(c3ccc(C)c(C)c3)C2)cc1 (configuration not stated) | 0 | - | 0 | ? | - | 0
COc1ccc(-c2nc3ccccc3n2Cc2ccccc2)cc1 | 0 | 0 | ? | 8.2µM | 0 | 18µM
COC(CNC(=O)C(=O)NCC1CCCN1S(=O)(=O)c1cccs1)OC (configuration not stated) | 0 | 0 | 0 | 0 | 0 | 0
CCCCNC(=O)C1CCC(Cn2c(=O)c3sccc3n(CC(=O)Nc3ccccc3)c2=O)CC1 (configuration not stated) | 0 | - | 0 | ? | - | 15µM
CS(=O)(=O)c1sc(C#N)c2c1C(=O)CC(c1ccccc1)C2 (configuration not stated) | 0 | 6.5µM | ? | 0.52µM | 23µM | 0.52µM
Cc1ccccc1N1C(=O)c2cccc([N+](=O)[O-])c2C1=O | 0 | 0 | 0 | 0 | ? | 0
Cc1ccc(NC(=O)c2cccc3c2C(=O)N(C2CCCCC2)C3)c(C)c1 | 0 | 0 | 0 | ? | 0 | 0
CCCCCCCCCCCCCCCC(=O)OC[C@@H](O)[C@H]1OC[C@H](O)[C@H]1O | - | - | - | 0 | - | 0
COc1cc(CN2CCCC(C(=O)c3ccc4c5c(cccc35)CC4)C2)cc(OC)c1O (configuration not stated) | 0 | 0 | ? | 4.6µM | 0 | 4.6µM
Cc1ccc(-n2c(COCC(=O)O)nc3cccnc32)cc1 | 0 | - | 0 | 0 | - | 0
CCOC(=O)c1ccccc1NC(=O)CSc1nc2ccncc2[nH]1 | 0 | 0 | 0 | ? | 0 | ?
Cc1cc(C(=O)CN2C(=O)NC3(CCCCC3)C2=O)c(C)n1Cc1ccc2c(c1)OCO2 | 0 | 0 | ? | 23.1µM | 0 | 8.2µM
Cc1ccc(S(=O)(=O)N2CCN(S(=O)(=O)c3ccccc3Br)C2=O)cc1 | 0 | 0 | 0 | ? | 0 | ?
CCOC(=O)[C@]12CCC=C1N(Cc1ccc3c(c1)OCO3)C(=O)[C@H](CC(=O)N1CCN(C(=O)c3ccco3)CC1)C2 | - | 0 | - | 0 | 0 | ?
Cc1ccc(NS(=O)(=O)c2c(C)nc3sc(C)cn3c2=O)c(C)c1 | 0 | - | 0 | 18µM | - | 18µM
O=C(c1cc([N+](=O)[O-])cc([N+](=O)[O-])c1)N(Cc1nnc(-c2ccccc2Cl)o1)C1CC1 | 0 | 0 | ? | 18µM | 0 | ?
CC(=O)Nc1ccc(S(=O)(=O)N2CCN(C(=O)c3ncoc3-c3ccc(F)cc3)CC2)cc1 | 0 | 0 | 0 | 0 | 0 | 0
Cc1noc(C)c1NC(=O)N(C)C[C@H]1Oc2c(NC(=O)Nc3ccc4c(c3)OCO4)cccc2C(=O)N([C@H](C)CO)C[C@@H]1C | 0 | 0 | 0 | 0 | 0 | 0
